Among the data in PubChem BioAssay AID493001 (Johns Hopkins Ion Channel Center, 2010) are calcium response (agonist-mode artifact) values, retold here.

The whole screen tested about 1,900 compounds, of which about 430 (23%) were called active.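 The calls were made as follows: active = duplicate-averaged calcium rise in uninduced cells above buffer wells' mean plus 5 SD; inactive = the rest.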 The full list was thinned out, with actives kept by preference.

This assay in a line: direct calcium signal without carbachol stimulation – cell-based, HEK293 M3R, non-induced, no carbachol, second counter-screen, artefact control for RGS4 inhibitor project, confirmation (AID 493001). The conditions noted are these: Fluo-4 calcium, at 10 µM; stronger effect = higher value. Background: Counterscreens check selectivity or assay interference.
In the case of `CCN1C(=O)C(=Cc2c(C)n(CC(=O)NCC3CCCO3)c3ccccc23)C(=O)N(CC)C1=S` (centres undefined), the calcium response (agonist-mode artifact) was 13.5% (active).
As to `O=C(N/N=C/c1c(O)n(Cc2ccccc2)c(=O)[nH]c1=O)c1ccccc1`, the calcium response (agonist-mode artifact) result is “inactive”.
In the case of `O=C1NC(=O)N(Cc2ccco2)C(=O)/C1=C\c1ccc(-c2ccc(F)cc2)o1`, the calcium response (agonist-mode artifact) was 152% (active).
Regarding `Cc1ccc2c(c1)=C/C(=C\c1c(O)[nH]c(=O)[nH]c1=O)C(=O)N=2`, the calcium response (agonist-mode artifact) result was “inactive”.
